Values joined by “and” are separate entries in the source; they are usually repeats but may differ in a detail not shown here. Identical values can stand only once. Records with an inconclusive call do not appear. A structure can be active in one record and inactive in another. Active and inactive are the calls of the source. The calls were made as follows: active = hit-call score of the fitted dose curve at least 0.9, where 1 is the maximum; inconclusive = response in the unintended direction; inactive = score below 0.9.
target: Cellular tumor antigen p53 (Homo sapiens) (UniProt P04637); assay: TOX21_p53_BLA_p5_ratio: Tox21 HCT-116 p53 Agonism Beta-lactamase Assay, Ratio, Phase 5 (AID 2283599)
Sequence (P04637 whole entry, looked up, the tested form may be a part): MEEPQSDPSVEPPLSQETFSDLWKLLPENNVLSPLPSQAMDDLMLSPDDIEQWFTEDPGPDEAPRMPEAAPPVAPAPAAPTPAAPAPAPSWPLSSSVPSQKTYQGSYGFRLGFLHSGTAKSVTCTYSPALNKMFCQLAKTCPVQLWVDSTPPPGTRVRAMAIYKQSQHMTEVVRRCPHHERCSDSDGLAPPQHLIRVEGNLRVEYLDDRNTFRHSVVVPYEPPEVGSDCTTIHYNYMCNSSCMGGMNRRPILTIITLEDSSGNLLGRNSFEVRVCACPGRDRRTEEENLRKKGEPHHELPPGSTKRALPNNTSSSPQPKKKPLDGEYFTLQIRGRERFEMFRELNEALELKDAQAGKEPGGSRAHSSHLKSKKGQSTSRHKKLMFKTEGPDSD
Source text: TOX21_p53_BLA_p5 is a cell-based, single-readout assay that uses HCT116, a human intestinal cell line, […] in a 1536-well plate.TOX21_p53_BLA_p5_ratio is an assay readout measuring reporter gene via receptor activity and designed using inducible reporter (beta lactamase induction) detected with GAL4 b-lactamase reporter gene. The signal is derived from the ratio of cleaved (ch2) to uncleaved (ch1) reporter gene substrate used as the measure of target activity.Data from the assay component TOX21_p53_BLA_p5_ratio was analyzed into 1 assay endpoint. This assay endpoint, TOX21_p53_BLA_p5_ratio, was analyzed in the positive analysis fitting direction relative to DMSO as the negative control and baseline of activity. Using a type of inducible reporter, gain-of-signal activity can be used to understand changes in the reporter gene as they relate to the gene TP53. Furthermore, this assay endpoint can be referred to as a primary readout, because this assay has produced multiple assay endpoints and this ratio serves a reporter gene function to understand target activity. To generalize the intended target to other relatable targets, this assay endpoint is annotated to the DNA binding intended target family, where the subfamily is tumor suppressor.
Thawing Method: Place 14 mL of pre-warmed thaw medium into a 15 mL of conical tub. Remove the vial of cells to be thawed from liquid nitrogen and thaw rapidly by placing at 37C in a water bath with gentle agitation for 1-2 minutes. Decontaminate the vial by wiping with 70% ethanol before opening in a biological safety cabinet. Transfer the vial contents drop-wise into 14 mL of thaw medium in a sterile 15-mL conical tub. Centrifuge cells at 900 rpm for 4 minutes and resuspend in thaw medium. Transfer contents to the T75 tissue culture flask containing Thaw Medium and place flask in a humidified 37C/5% CO2 incubator. Switch to growth medium at first passage.Propagation Method: Aspirate medium, rinse once in DPBS, add 0.25% Trypsin/EDTA and swirl to coat the cell evenly. Add an equal volume of Growth Medium to inactivate Trypsin after 2-3 minutes incubation at 37C. Centrifuge cells at 900 rpm for 4 minutes and resuspend in growth medium. Cell should be passage or fed at least twice a week.Assay Protocol: Harvest cells from culture in growth medium and resuspend in assay medium. 2.2 Dispense 4000 cells/5 uL/well into 1536-well black/clear bottom plates using a Multidrop dispenser. After the cells were incubated at 37C for 5 hours, 23 nL of compounds dissolved in DMSO were transferred to the assay plate by a PinTool resulting in a 217-fold dilution. Incubate the plates for 16 hours at 37C, 5% CO2. Add 1 uL of 6X LiveBLAzer FRET B/G (CCF4-AM) Substrate Mixture to each well using a BioRAPTR dispenser and incubate the plates at room temperature for 2 hours. Measure fluorescence intensity at 460 and 530 nm emission and 405 nm excitation by an Envision detector. Data is expressed as the ratio of 460nm/530nm emissions. Add 4 uL of Cell-titer Glo to each well using BioRAPTR and incubate the plates at room temperature for 2 hours. Measure fluorescence intensity by a VewLux plate reader.

SMILES	outcome	AC50
O=C(O)CCCCCCCCCC(=O)O	inactive	
Cc1ccccc1C	inactive	
O=C1CCCC(=O)O1	inactive	
CCCNC(=O)NS(=O)(=O)c1ccc(Cl)cc1	inactive	
CC(C)(c1cc(Br)c(OCCO)c(Br)c1)c1cc(Br)c(OCCO)c(Br)c1		40.1 µM (active)
O=C(OCC1CCC2OC2C1)C1CCC2OC2C1 (stereo not given)	inactive	
OC1OCCOC1O (stereo not given)	inactive	
CCCCCc1ccc(Cl)cc1	inactive	
O=C(Nc1ccccc1SSc1ccccc1NC(=O)c1ccccc1)c1ccccc1		60 µM (active) and 53.4 µM (active)
CC(=O)Nc1ccc2c(c1)Cc1cc(NC(C)=O)ccc1-2	inactive	
CCN(CC#N)c1cccc(C)c1	inactive	
O=C(c1ccc(O)cc1)c1ccc(O)cc1O	inactive	86.2 µM (active)
c1c[nH]cn1	inactive	
NC(=O)c1ccccc1O	inactive	
CC/C=C\CCOC(=O)CCCCC	inactive	
C/C=C\C/C=C/CCCCCCCCOC(C)=O	inactive	
O=C1CCCC1	inactive	
c1ccc(-c2ccccn2)nc1	inactive	
N#CCc1ccc(Cl)cc1Cl	inactive	

SMILES	outcome	AC50
CCCCC(CC)CCC(CC(C)C)OS(=O)(=O)O (stereo not given)	inactive	
COC(=O)c1cc(Cl)ccc1[N+](=O)[O-]	inactive	
COCC(C)N (stereo not given)	inactive	
COc1cc(C)ccc1C(C)C	inactive	
COC(=O)c1sccc1S(N)(=O)=O	inactive	
CCCCCCCCC(=O)OCC	inactive	
CCCCOCCOC(=O)COc1nc(Cl)c(Cl)cc1Cl	inactive	
Cc1oncc1C(=O)Nc1ccc(C(F)(F)F)cc1	inactive	
C[C@]12C=CC(=O)C=C1CC[C@@H]1[C@@H]2[C@@H](O)C[C@@]2(C)[C@H]1CC[C@]2(O)C(=O)CO	inactive	
COC(=O)C1=C(C)NC(C)=C(C(=O)OCC(C)C)C1c1ccccc1[N+](=O)[O-] (stereo not given)	inactive	20.6 µM (active)
CCOC(=O)NNc1nncc2ccccc12	inactive	
CCCCCCCCCCCSCC(=O)O		83.5 µM (active)
COc1ccc(C(Cl)=C(c2ccc(OC)cc2)c2ccc(OC)cc2)cc1	inactive	
CCCCCCCCO[C@@H]1O[C@H](CO)[C@@H](O)[C@H](O)[C@H]1O	inactive	
Cc1cc(C)c(C)c(C)c1	inactive	
N=c1ccn2c(n1)O[C@H]1[C@H](O)[C@@H](CO)O[C@H]12		2.67 µM (active) and 729 nM (active)
O=C(O)c1ccccc1Nc1cccc(C(F)(F)F)c1	inactive	46.1 µM (active)
NCCCN1CCN(CCCN)CC1	inactive	
